Hits are enriched below; roughly 6.3% of the tested compounds scored in any of these assays.
S2 tox – Viability Counterscreen for Primary qHTS for Inhibitors of ATXN expression; AID 651635, 2014; S2 cells (HEK-293 line with an ATXN2-luciferase reporter) viability, CellTiter-Fluor protease fluorescence, 24 h; 0.49% of 400,000 active; Potency, µM (top dose mostly 56.7 µM), actives largely listed as cytotoxic; further: nearly all actives have a fitted effect of over 40% in size
TGFb SMAD3 inh – qHTS for Inhibitors of TGF-b; HepG2 CAGA-GFP TGF-b/SMAD3 reporter, GFP fluorescence, 18 h; TGF-beta stimulated, 500 pg/mL final; 1.2% of 410,000 active; Potency, µM (highest dose often 46.1 µM), for the others: at the highest dose activity, negative = inhibition, most hits filed as inhibitors; AID 588855, 2011; further: on the % scale 0 is the no-effect control and ±100 the full control effect; nearly all actives have a fitted effect of over 65% in size
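Smad-responsive CAGA-GFP expression was quantified in HEPG2 cells exposed to compounds and 500 pg/mL final TGF-beta for 18 h at 37 degrees C; unstimulated wells defined full inhibition.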
RORg inh – qHTS for inhibitors of ROR gamma transcriptional activity | Nuclear receptor ROR-gamma (Mus musculus), P51450 | Drosophila S2 Gal4-RORgamma UAS-luciferase reporter, 20 h | 5.4% of 310,000 active | AID 2551, 2010 | Potency, µM (doses to about 53.6 µM), for inactives: top-dose activity change, negative = inhibition, hits mostly inhibitors; further: on the % scale 0 is the no-effect control and ±100 the full control effect; nearly all actives have a fitted effect of over 60% in size
Target sequence (P51450 whole entry, looked up, the tested form may be a part): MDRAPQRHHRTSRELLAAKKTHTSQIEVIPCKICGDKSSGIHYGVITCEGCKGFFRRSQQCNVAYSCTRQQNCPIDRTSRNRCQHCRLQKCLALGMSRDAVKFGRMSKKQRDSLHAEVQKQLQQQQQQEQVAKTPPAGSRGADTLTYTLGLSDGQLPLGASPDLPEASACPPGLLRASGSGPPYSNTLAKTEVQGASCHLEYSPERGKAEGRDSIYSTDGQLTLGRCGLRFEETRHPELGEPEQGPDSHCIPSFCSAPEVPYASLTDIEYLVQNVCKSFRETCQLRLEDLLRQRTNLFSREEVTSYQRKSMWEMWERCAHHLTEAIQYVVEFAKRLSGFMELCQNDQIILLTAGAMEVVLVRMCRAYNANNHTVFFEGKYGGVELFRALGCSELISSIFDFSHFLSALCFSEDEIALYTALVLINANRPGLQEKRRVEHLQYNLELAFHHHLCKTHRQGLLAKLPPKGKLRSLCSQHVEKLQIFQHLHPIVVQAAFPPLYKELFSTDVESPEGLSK
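Read-out: Photinus luciferase luminescence; inhibitors lower reporter signal. Insect Schneider cells with Gal4-ROR gamma fusion under metallothionein promoter, UAS reporter; 700 uM final copper sulfate induction, 20 hr, ambient temperature.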
Gal4-VP16 FLuc – VP16 counterscreen qHTS for inhibitors of ROR gamma transcriptional activity | Drosophila S2 Gal4-VP16 UAS-luciferase, luminescence, 20 h | Potency, µM (titrated, usually from 53.6 µM), for the others: at the highest dose activity, negative = inhibition, hits mostly inhibitors | 3.5% of 310,000 active;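 further: Gal4-VP16 expression switched on by copper sulfate through the metallothionein promoter; on the % scale 0 is the no-effect control and ±100 the full control effect; nearly all actives have a fitted effect of over 50% in size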
ATXN2 expr inh – Primary qHTS for Inhibitors of ATXN expression; HEK-293 ATXN2-luciferase reporter, luminescence, 24 h; Potency, µM (top dose mostly 57 µM), without a hit: top-dose activity change, negative = inhibition, hits mostly inhibitors; 0.72% of 360,000 active; further: on the % scale 0 is the no-effect control and ±100 the full control effect; nearly all actives have a fitted effect of over 55% in size
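qHTS (up to 57 uM final) was run with 24 h compound exposure of reporter cells at 37 °C. Each well was multiplexed: SteadyGlo luminescence measured ATXN2-luciferase expression after a fluorogenic Gly-Phe-AFC viability readout (25 uM final).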
HepG2 tox-1 – qHTS for Inhibitors of TGF-b: Cytotox Counterscreen; HepG2 CAGA-GFP viability, ATP luminescence, 18 h; 0.76% of 410,000 active; Potency, µM (top dose mostly 46.1 µM), inactives show top-dose activity change, negative = cytotoxicity, hits mostly cytotoxic; AID 588856, 2011
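CellTiter-Glo luminescence gave cytotoxicity after 18 hours at 37 degrees C. The cells were HepG2 CAGA-GFP in 1% FBS DMEM, stimulated with 500 pg/mL TGF-beta after compound addition. %Activity was normalised to no-cell wells (complete cell-killing) and DMSO (no toxicity), and curves were fitted and classified.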
TGFb confirm – qHTS for Inhibitors of TGF-b: Confirmation of Cherry Picks. Potency, µM (doses to about 46.1 µM), inactives show at the highest dose activity, negative = inhibition, actives largely listed as inhibitors. HepG2 CAGA-GFP TGF-b reporter, GFP fluorescence, 18 h; cells stimulated with TGF-beta, 500 pg/mL. shares compounds with TGFb SMAD3 inh. 63% of 1,600 active; further: on the % scale 0 is the no-effect control and ±100 the full control effect; nearly all actives have a fitted effect of over 65% in size
HepG2 tox-2 – qHTS for Inhibitors of TGF-b: Cytotox Counterscreen for Cherry Picks. shares compounds with TGFb SMAD3 inh. HepG2 CAGA-GFP viability, ATP luminescence, 18 h; cells stimulated with TGF-beta, 500 pg/mL. Potency, µM (titrated, usually from 46.1 µM), without a hit: at the top dose activity, negative = cytotoxicity, most hits filed as inhibitors. 27% of 1,600 active; further: on the % scale 0 is the no-effect control and ±100 the full control effect; nearly all actives have a fitted effect of over 70% in size
CCL64 TGFb inh – qHTS for Inhibitors of TGF-b: CCL64 Cells Orthogonal Assay for Cherry Picks | shares compounds with TGFb SMAD3 inh | CCL64 CAGA-GFP reporter, TGF-b stimulated, GFP fluorescence, 18 h | Potency, µM (doses to about 46.1 µM), without a hit: at the highest dose activity, negative = inhibition, usual class: inhibitors | 41% of 1,600 active | AID 720536, 2013; further: nearly all actives have a fitted effect of over 65% in size
TGFb COP inh – qHTS for Inhibitors of TGF-b: Hit Validation in HepG2 Cells using COP promoter | shares compounds with TGFb SMAD3 inh | HepG2 COP-GFP TGF-b reporter, GFP fluorescence, 18 h; cells stimulated by added recombinant TGF-beta | Potency, µM (highest dose often 46.1 µM), inactives show at the top dose activity, negative = inhibition, most hits filed as inhibitors | 3% of 1,600 active | AID 720537, 2013; further: nearly all actives have a fitted effect of over 70% in size
* hit, by the source's call. The call rests on the fitted dose curve; in most records, active means well fitted curve in the direction sought with a large enough effect; inconclusive means small, poorly fitted or top-dose-only effect, or another doubt; inactive means no such curve, though single readings can be large; an effect the other way counts as inactive or inconclusive. Potency means the concentration at half of the fitted maximal effect.

Screening COc1ccc(-c2nnn(CC(=O)N3CCN(c4ccccc4OC)CC3)n2)cc1 returned S2 tox inactive, TGFb SMAD3 inh 3.55µM*, RORg inh inconclusive, Gal4-VP16 FLuc 17.0%, ATXN2 expr inh -2.8%, HepG2 tox-1 -24.8%, TGFb confirm -17.0%, HepG2 tox-2 0.3%, CCL64 TGFb inh inconclusive and TGFb COP inh -4.2%.
For CCOC(=O)C1(C)Oc2ccccc2C(C(=O)OC)=C1C(=O)OC (configuration not stated) the results were S2 tox inactive, TGFb SMAD3 inh inconclusive, RORg inh 10.3%, Gal4-VP16 FLuc 0.8%, ATXN2 expr inh -3.8% and HepG2 tox-1 -37.1%.
Screening COc1ccc(NCc2nc3ccccc3n2CCOc2ccccc2C)cc1 returned S2 tox inconclusive, TGFb SMAD3 inh inconclusive, ATXN2 expr inh -9.6% and HepG2 tox-1 -37.7%.
`Cc1cc2c(c(-c3cnccn3)c1)OC(CNC(=O)c1cc(C(C)C)[nH]n1)C2` (configuration not stated) gave S2 tox inactive.
Cc1nn(Cc2ccccc2)c(C)c1C(=O)N1CCN(S(=O)(=O)/C=C/c2ccccc2)CC1 was read as TGFb SMAD3 inh -21.9% and HepG2 tox-1 -3.7%.
O=C(COC(=O)CC(c1ccccc1)c1ccccc1)NCc1ccc(Cl)cc1 was read as S2 tox inactive, TGFb SMAD3 inh 11.2µM*, RORg inh -0.4%, Gal4-VP16 FLuc 20µM*, ATXN2 expr inh -19.4%, HepG2 tox-1 -7.1%, TGFb confirm inconclusive, HepG2 tox-2 inconclusive, CCL64 TGFb inh inconclusive and TGFb COP inh 26.8%.

Source: PubChem
